# Results reported in PubChem BioAssay AID2685 (National Center for Advancing Translational Sciences (NCATS), 2010).
# About 2,100 (0.66%) of roughly 320,000 compounds were called active. About 53% were inconclusive and are not listed. This is one part of a sample in which actives are shown more often than they occur. Calls come from the whole dose curve; as a rule, active = well fitted inhibition curve with a large enough effect in the signal ratio, with a control signal flat (not every such curve was filed as active); inconclusive = small, poorly fitted or top-dose-only effect, or effect the other way, or a change in a side signal; inactive = flat fitted curve, though single readings scatter; the % refers to the signal ratio.
# Experiment: qHTS Assay for Lipid Storage Modulators in Drosophila S3 Cells;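 for cell number change: cells counted by Cell Tracker Red CMTPX staining in the red channel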; for lipid storage change, negative = inhibition: % is set by controls: 0 for no effect and ±100 for the full control effect
# Details: BODIPY lipid droplet fluorescence, 18-24 h, cells fed with added oleic acid; cell number change: measured here: cell count max response; series mostly up to 46.1 µM
# Procedure, shortened: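 Laser-scanning cytometry quantifies lipid droplet accumulation (500–530 nm total intensity; droplet/cell object ratio) in oleic acid-fed (400 uM added) Drosophila S3 cells treated with a concentration series. 20 uM Triacsin C defined 100% inhibition.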
# Potency is the fitted concentration of half-maximal effect.
SMILES,Potency,cell number change [%],"lipid storage change, negative = inhibition"
O=C(CNC(=O)C1CCCCC1)Nc1cc(Cl)cc(Cl)c1,inactive,,
O=S(=O)(Nc1ccc(Cc2ccncc2)cc1)c1ccc(Cl)cc1,inactive,4.35,
S=c1[nH]nc(CNc2cccc(Cl)c2)o1,inactive,5.85,
COc1ccccc1C1NC(=O)NC(C)=C1C(C)=O (configuration not stated),14.6 µM (active),6.66,
CC(=O)c1ccc(S(=O)(=O)N2CCCc3ccccc32)cc1,inactive,13.2,
CC(=O)N1N=C(c2ccc(NS(=O)(=O)c3ccccc3)cc2)CC1c1ccco1 (configuration not stated),9.2 µM (active),-11.6,
CN(C)c1ccc(C(=O)/C=C/c2cccnc2)cc1,inactive,-3.58,
CCc1noc(C)c1C(=O)OCC(=O)c1ccccc1OC,inactive,-12.4,
N#Cc1ncc(Cc2ccccc2)nc1C#N,7.31 µM (active),-22.9,
CN(Cc1ccccc1)C(=O)COc1ccccc1Cl,inactive,10.4,
O=C1CN(C(=O)c2ccccc2F)C(c2ccc(F)cc2)c2cc(Br)ccc2N1 (configuration not stated),inactive,-12.8,
Cc1cccc(CSC2=CS(=O)(=O)c3ccccc3N2)c1,inactive,2.06,
COc1ccccc1-n1c(C)cc(SC)c(C(C)=O)c1=S,inactive,,
Cc1c(OCC(=O)NCCCN2CCOCC2)ccc2c3c(c(=O)oc12)CCC3,inactive,-21.2,
Cc1cc2c(cc1S(=O)(=O)NCc1ccccc1)n(C)c(=O)c(=O)n2C,inactive,-17.3,
O=C(Nc1nnc(S(=O)(=O)N2CCCCCC2)s1)c1cccc(Br)c1,inactive,16.5,
CN(C(=O)CSc1nc2ccccc2[nH]1)C1CCS(=O)(=O)C1 (configuration not stated),inactive,-2.26,
CCC(C(=O)NC1CCCCC1)n1c2ccccc2c2nc(=O)cc(C)n21 (configuration not stated),inactive,1.33,
Cc1nc(SCC(=O)NC(=O)NC2CCCCC2)nc(C)c1C,inactive,-13.4,
CCOCCCNC(=O)C1CCCN1C(=O)NC1CCCCC1 (configuration not stated),20.6 µM (active),-3.91,
COc1cccc(-c2ncc3ccccc3c2COC(=O)c2ccc(Br)cc2)c1,inactive,2.33,
Cc1ccc(NC(=O)CSc2ccccc2NC(=O)c2ccccc2)cc1Cl,20.6 µM (active),-20,
CCS(=O)(=O)N1CCCC(C(=O)NCCc2ccccc2)C1 (configuration not stated),25.9 µM (active),-14.3,

SMILES,Potency,cell number change [%],"lipid storage change, negative = inhibition"
O=C(Nc1ccncc1)C1CCN(S(=O)(=O)c2ccc(Cl)c(C(F)(F)F)c2)CC1,10.3 µM (active),2.68,
COc1ccc(NC(=O)C(=O)Nc2cccc3cccnc23)cc1OC,inactive,32.1,
O=C(Nc1ccc(F)cc1)/C(=C1/CCCCCN1)[N+](=O)[O-],inactive,18.2,
CSc1nnc(-c2ccccc2)n1C,inactive,-0.435,
Cc1ccccc1CN(C)C(C)C(=O)NCc1ccccc1 (configuration not stated),inactive,16.8,
CC(=O)c1ccc(NC(=O)CN(C)CC(=O)Nc2cccc(F)c2)cc1,inactive,10.5,
CN1CCN(C(=O)c2ccc(COc3cc(Cl)ccc3Cl)o2)CC1,inactive,0.87,
Cc1nnc(SCc2ccc(F)cc2)s1,2.06 µM (active),-1.22,
CC(Sc1nc(N2CCOCC2)nc(N2CCOCC2)n1)C(=O)Nc1ccccc1 (configuration not stated),inactive,-7.21,
CCOc1ccccc1N(CC(=O)NCC1CCCO1)C(=O)CCC(=O)Nc1cc(C)on1 (configuration not stated),inactive,6.09,
CN(C(=O)CCCN1CCCC1=O)C1CCCN(Cc2ccccc2F)C1 (configuration not stated),inactive,6.08,
O=S(=O)(Nc1ccc(OC(F)F)cc1)c1ccc(-c2ccon2)s1,inactive,-0.692,
Cc1cccc(NC(=S)NCC(c2cccnc2)N2CCOCC2)c1 (configuration not stated),inactive,16.1,
COc1ccc(/C=C2\CCc3ccccc3C2=O)cc1O,inactive,-1.8,
CCn1nc(NC(C)=O)c2cc3cccc(C)c3nc21,inactive,,
COc1cccc(Oc2cn[nH]c2-c2ccc(OCC(=O)NN)cc2O)c1,inactive,0.872,
O=C(CN1CCCC1)N1c2ccccc2C=Cc2ccccc21,inactive,-13.2,
COC(=O)[C@@]12CCCCN1[C@H](c1ccc(-c3ccc(OC)cc3)cc1)[C@@H]1C(=O)N(C)C(=O)[C@@H]12,inactive,,
COc1cccc(NC(=O)C(=O)NCCC2CCCCN2S(=O)(=O)c2cccs2)c1 (configuration not stated),,,-10.7% [at 0.0737 µM] (inactive)
CCOC(=O)[C@H]1[C@H]2COc3ccc(OC)cc3[C@@H]2N2C(=O)c3ccc(Cl)cc3NC(=O)[C@@]12C,4.11 µM (active),-6.2,
Nc1c(-c2ccc(Cl)cc2)cnn1-c1cccc(C(F)(F)F)c1,inactive,10.7,
Cn1c(SCC(=O)Nc2ccccc2F)nnc1-c1cccs1,inactive,14.3,
Cc1ccc(OCCCCN2CCc3ccccc3C2)cc1,inactive,-8.99,

SMILES,Potency,cell number change [%],"lipid storage change, negative = inhibition"
O=C(CS(=O)(=O)c1ccccc1)N1CCCCCC1,14.6 µM (active),,
Cc1cc(C)c2nc(NC(=O)c3ccc([N+](=O)[O-])o3)sc2c1,inactive,8.03,
COc1ccc(-n2c(=S)[nH]c3cc(C(=O)NCc4ccccc4)ccc3c2=O)c(OC)c1,inactive,8.56,
COc1ccc(Cl)cc1NC(=O)COC(=O)CCNC(C)=O,inactive,0.288,
Cc1ccc2c(c1)S/C(=C\c1cccc[n+]1C)N2CCO,inactive,-6.57,
CCCCCCSc1ccc([C@@H]2[C@H]3C(=O)N(CC)C(=O)[C@H]3[C@]3(C(=O)OC)CCCN23)cc1,0.517 µM (active),,
O=C(CN1C(=O)NC2(CCc3ccccc32)C1=O)c1ccc(Br)cc1 (configuration not stated),inactive,-20.3,
CC(=O)c1ccc(OCCCC(=O)Nc2cccc(S(=O)(=O)N(C)C)c2)cc1,inactive,1.3,
Nc1nc(COc2ccc(F)cc2Cl)nc(N2CCCCC2)n1,inactive,,
O=C(CCN1C(=O)/C(=C\c2ccc(F)cc2)SC1=S)Nc1ccccc1,inactive,,
Nc1ncc(S(=O)(=O)c2ccc(Cl)cc2)c(N)n1,inactive,19.4,
COc1ccc(CCNC(=O)CN2C(=O)c3ccccc3S2(=O)=O)cc1OC,23.1 µM (active),-27.6,
CC(=O)Nc1ccc(Nc2nc(-c3sc(NC(C)=O)nc3C)cs2)cc1,20.6 µM (active),-25.9,
COC(=O)c1ccc(COc2ccccc2/C=N/NS(=O)(=O)c2ccccc2)cc1,inactive,-14.9,
O=C(Nc1ccccc1)Nc1nnc(Cc2ccc(F)cc2)s1,0.103 µM (active),14,
O=C(CN1CC(c2ccccc2)CC1=O)OCc1cccc(Br)c1 (configuration not stated),inactive,15.3,
O=C(C(c1ccccc1)c1ccccc1)N1CC[C@@]2(O)CCCC[C@H]2C1,inactive,-2.81,
CCSc1nnc(NC(=O)CSc2nnc(-c3c[nH]c4ccccc34)n2CC)s1,inactive,11.1,
Cc1cc(C(=O)NC2CCCc3c2cnn3-c2cccc(C)c2C)n(C)n1 (configuration not stated),0.92 µM (active),5.94,
O=C(NCCc1csc(-c2cccnc2)n1)c1ccco1,,14.6,1.09% [at 9.22 µM] (inactive)
Cn1nccc1C(=O)N/N=C/c1c(O)ccc2ccccc12,14.6 µM (active),-2.67,
CN(C)C(=O)C(OC(=O)c1ccc2ccccc2n1)c1ccccc1 (configuration not stated),inactive,16.5,
Cc1cccc(NC(=O)CS(=O)(=O)c2cn(C)c3ccccc23)c1,inactive,-0.98,

SMILES,Potency,cell number change [%],"lipid storage change, negative = inhibition"
CCC(=O)Nc1cccc(NC(=O)c2cccc([N+](=O)[O-])c2)c1,inactive,5.3,
CCN(C(=O)CCC(=O)N(CC)c1ccccc1)c1ccccc1,inactive,-0.108,
COc1cc(/C=N/NC(=O)COc2ccc(-n3cnnn3)cc2)ccc1OCC(N)=O,inactive,7.43,
Cc1ccccc1S(=O)(=O)Cc1ccc(C(=O)NC2CCCCC2C)o1 (configuration not stated),inactive,,
Cn1c(SCc2cccc(C#N)c2)nc2ccccc2c1=O,inactive,7.25,
COc1ccc(Cl)cc1NC(=O)CN1CCN(Cc2ccccc2)CC1,inactive,1.46,
COc1ccc(NC(=O)C2CCN(S(=O)(=O)c3ccc4c(c3)NC(=O)C(C)S4)CC2)cc1 (configuration not stated),inactive,2.12,
O=C(Cn1cc([N+](=O)[O-])cn1)Nc1nc2ccccc2s1,inactive,,
O=C(Nc1c(Cl)ccc2nsnc12)c1ccc([N+](=O)[O-])o1,inactive,11.1,
CCOc1c2c(nc3ccc(Cl)cc13)CCC2,inactive,8.32,
CC(C)c1ccc(NC(=O)C2C3C=CC4(O3)C2C(=O)N(CCCN2CCCCC2)C4C(=O)NC2CCCCC2)cc1 (configuration not stated),inactive,2.7,
Cn1c(=O)c2c(SCC(=O)NCc3ccco3)nc(-c3ccccc3Cl)nc2n(C)c1=O,8.91 µM (active),-20.7,
O=S(=O)(c1ccc2ccccc2c1)N1CCCCCC1,inactive,0.283,
Cc1nc(C(C)NC(=O)CCc2nnc(-c3ccsc3)o2)cs1 (configuration not stated),inactive,-5.47,
Cc1cc(C(=O)N/N=C/c2ccc(Cl)c([N+](=O)[O-])c2)c(C)n1-c1ccc(F)cc1,inactive,-1.33,
CC1NC2(C(=O)N(Cc3ccccc3)c3ccccc32)C2C(=O)N(c3ccccc3)C(=O)C12 (configuration not stated),inactive,,
COc1cccc2cc(C(=O)N3CCN(c4ccc(C)cc4C)CC3)c(=O)oc12,inactive,12.9,
COc1ccc(CC(=O)Nc2ccccc2C(=O)NCCc2ccccc2)cc1,inactive,7.51,
CCOC(CCn1c(SCC(=O)NC2CCCC2)nc2ccccc2c1=O)OCC,inactive,7.57,
O=S(=O)(NCC(c1ccccc1)N1CCC(O)CC1)c1ccc(Cl)cc1 (configuration not stated),inactive,,
O=C(CN1C(=O)c2cccnc2Oc2ccc(Cl)cc21)NCCc1ccccc1,inactive,10.9,
